# Unmarked numbers belong to inactive results. Active and inactive are the calls of the source. No rule for the calls is given here.
# Biological target: L-lactate dehydrogenase (Plasmodium falciparum (isolate CDC / Honduras)) (UniProt Q27743)
# Experiment: PfLDH activity inhibition – cell lysate, 3D7 strain, counter-screen for P. falciparum growth inhibition project (AID 2304);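 also: 0% = vehicle and 100% = reference inhibitor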
# Details: P. falciparum 3D7 crude extract, LDH APAD/NBT absorbance; at 2 µM; stronger effect = higher value
# Chain of L-lactate dehydrogenase (Plasmodium falciparum (isolate CDC / Honduras)) (Q27743 whole entry, looked up): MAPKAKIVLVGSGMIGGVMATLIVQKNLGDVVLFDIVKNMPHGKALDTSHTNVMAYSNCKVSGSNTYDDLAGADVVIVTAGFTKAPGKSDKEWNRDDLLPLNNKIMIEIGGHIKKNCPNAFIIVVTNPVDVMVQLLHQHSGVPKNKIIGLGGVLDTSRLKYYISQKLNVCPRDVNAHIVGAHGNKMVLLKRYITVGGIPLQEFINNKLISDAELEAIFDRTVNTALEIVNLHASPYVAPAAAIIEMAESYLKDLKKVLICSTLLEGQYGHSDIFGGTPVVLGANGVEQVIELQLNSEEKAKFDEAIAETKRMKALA
row,SMILES,inhibition [%]
1,CCN(CC)Cc1cc(Nc2ccnc3cc(Cl)ccc23)ccc1O,3
2,CCOc1ccc2nc3cc(N)ccc3c(N)c2c1,0
3,CCCCCCCC/C=C\CCCCCCCC(=O)NCc1ccc(O)c(OC)c1,-7
4,COc1cc2c(Nc3ccc(Br)cc3F)ncnc2cc1OCC1CCN(C)CC1,5
5,Cc1nc(N)nc(N)c1-c1ccc(Cl)c(Cl)c1,3
6,COc1cc2c(cc1OC)-c1cc(=Nc3c(C)cc(C)cc3C)n(C)c(=O)n1CC2,0
7,CCCCc1ccc2nc(NC(=O)OC)[nH]c2c1,-3
8,O=C(Nc1cccc(C2=NCCN2)c1)Nc1cccc(C2=NCCN2)c1,7

# Tested on: not listed separately
# Experiment: inhibition of 3D7 malaria parasite growth – strain 3D7 (AID 2306);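 also: 0% = DMSO wells and 100% = chloroquine plus artemisinin control wells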
# Details: P. falciparum 3D7 erythrocytic growth, LDH absorbance, 72 h; at 2 µM; stronger effect = higher value
row,SMILES,growth inhibition
1,CCN(CC)Cc1cc(Nc2ccnc3cc(Cl)ccc23)ccc1O,102% (active)
2,CCOc1ccc2nc3cc(N)ccc3c(N)c2c1,98% (active)
3,CCCCCCCC/C=C\CCCCCCCC(=O)NCc1ccc(O)c(OC)c1,96% (active)
4,COc1cc2c(Nc3ccc(Br)cc3F)ncnc2cc1OCC1CCN(C)CC1,97% (active)
5,Cc1nc(N)nc(N)c1-c1ccc(Cl)c(Cl)c1,95% (active)
6,COc1cc2c(cc1OC)-c1cc(=Nc3c(C)cc(C)cc3C)n(C)c(=O)n1CC2,92% (active)
7,CCCCc1ccc2nc(NC(=O)OC)[nH]c2c1,98% (active)
8,O=C(Nc1cccc(C2=NCCN2)c1)Nc1cccc(C2=NCCN2)c1,98% (active)

# Reference: PubChem BioAssay
